{"source": "the supplement of paper PMC7156485", "data": [{"system": "TDF", "experiment": "H1.0 immunofluorescence intensity relative to DMSO (% of DMSO); higher = stronger H1.0 induction, active = 120 or more", "conditions": "concentration: 10 µM; 24 h", "how_it_was_run": "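Cell number or H1.0 nuclear intensity appears as percent of the plate control, based on the median of replicates. Measurements came from HCC1569 and TDF cells exposed in triplicate to compounds at 10 µM for 24 h at 37 °C, then imaged in six fields per well at ×10. Positional effects were smoothed out of HCC1569 values.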", "values": [{"smiles": "CS(=O)c1ccc(-c2nc(-c3ccc(F)cc3)c(-c3ccncc3)[nH]2)cc1.Cl", "note": "(configuration not stated)", "H1.0 immunofluorescence intensity": "94.5 (inactive)"}, {"smiles": "CN(C)c1nc(N(C)C)nc(N(C)C)n1", "note": "[Altretamine]", "H1.0 immunofluorescence intensity": "100 (inactive)"}, {"smiles": "CCCN(CCC)CC1CCCCN1CCNC(=O)N1c2ccccc2C(=O)Nc2cccnc21", "note": "(configuration not stated)", "H1.0 immunofluorescence intensity": "87.8 (inactive)"}, {"smiles": "C=CCc1ccc(O)c(OC)c1", "note": "[Eugenol]", "H1.0 immunofluorescence intensity": "89.5 (inactive)"}, {"smiles": "CC(=O)OCC1=C(C(=O)[O-])N2C(=O)C(NC(=O)CSc3ccncc3)C2SC1.[Na+]", "note": "(configuration not stated) [Cephapirin sodium]", "H1.0 immunofluorescence intensity": "93.8 (inactive)"}, {"smiles": "CCn1nc(C(=O)O)c(=O)c2cc3c(cc21)OCO3", "note": "[Cinoxacin]", "H1.0 immunofluorescence intensity": "95.7 (inactive)"}, {"smiles": "COc1cc2c(cc1OC)CC(=O)N(CCCN(C)C[C@H]1Cc3cc(OC)c(OC)cc31)CC2.Cl", "H1.0 immunofluorescence intensity": "92.6 (inactive)"}, {"smiles": "CC1CCC2(C(=O)O)CCC3(C)C(=CCC4C5(C)CCC(O)C(C)(C)C5CCC43C)C2C1C", "note": "(configuration not stated) [Ursolic acid]", "H1.0 immunofluorescence intensity": "97.5 (inactive)"}, {"smiles": "CS(=O)(=O)CCNCc1nc(-c2ccc3ncnc(Nc4ccc(OCc5cccc(F)c5)c(Cl)c4)c3c2)cs1.Cl.Cl", "H1.0 immunofluorescence intensity": "99.4 (inactive)"}, {"smiles": "CCN(Cc1ccncc1)C(=O)C(CO)c1ccccc1", "note": "(configuration not stated) [Tropicamide]", "H1.0 immunofluorescence intensity": "98.4 (inactive)"}, {"smiles": "O=C1C=C(CO)OCC1=O", "note": "[5-hydroxy-2-(hydroxymethyl)-4H-pyran-4-one]", "H1.0 immunofluorescence intensity": "92.9 (inactive)"}, {"smiles": "CC(=O)OCC(=O)C1(O)CCC2C3CCC4=CC(=O)CCC4(C)C3C(O)CC21C", "note": "(configuration not stated) [Hydrocortisone 21-acetate]", "H1.0 immunofluorescence intensity": "78 (inactive)"}]}]}
